The list is not random: actives were taken first. Their share in the collection is about 2%.
Rango dissoc inh: qHTS Assay for Inhibitors of RanGTP induced Rango (Ran-regulated importin-beta cargo) - Importin beta complex dissociation | Snurportin-1 (Homo sapiens) + GTP-binding nuclear protein Ran (Homo sapiens) + Importin … | Biochemical FRET Rango-importin beta, RanGTP-induced dissociation | Potency, µM (titrated, usually from 46.1 µM), for inactives: at the top dose activity change, negative = inhibition | actives 0.071% (n = 340,000); calls by dose curve; also: % of control where 0% means no effect; nearly all actives have a fitted effect of over 45% in size
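Rango (0.1 uM)–importin beta (0.25 uM) complex; RanGTP-RCC1 trigger; 45 min RT; CFP/YFP FRET read.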
TDP43 rescue: qHTS of TDP-43 Inhibitors; TDP-43 expressing yeast growth rescue, BacTiter-Glo, 24 h; Potency, µM (series often up to 46.1 µM), for the others: at the highest dose growth rescue (activation), actives largely listed as activators; actives 1.8% (n = 410,000); AID 652104, 2013; also: % of control where 0% means no effect; nearly all actives have a fitted effect of over 50% in size
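In this qHTS, compounds that restore growth of yeast expressing TDP-43 appear as activators. Cells (OD600=0.02, galactose medium, raffinose-pregrown) are incubated with compound 24 hr at 30 deg C and growth is quantified by BacTiter-Glo.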
aSyn rescue: qHTS of alpha-syn Inhibitors; Yeast expressing alpha-synuclein, growth rescue, BacTiter-Glo, 24 h; Potency, µM (top dose mostly 46.1 µM), for inactives: at the top dose growth rescue (activation), hits mostly activators; actives 0.14% (n = 370,000); also: % of control where 0% means no effect; nearly all actives have a fitted effect of over 65% in size
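Rescue of yeast growth: cells expressing toxic alpha-synuclein, induced in galactose at OD600 0.02, incubated with compound 24 h at 30 C. ATP luminescence quantified growth; inhibitors of toxicity appear as activators.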
Rango complex inh: qHTS Assay for Inhibitors of Rango (Ran-regulated importin-beta cargo) - Importin beta complex formation. Potency, µM (doses to about 92.2 µM), inactives show at the top dose inhibition of complex formation. Rango CFP/YFP FRET sensor + importin beta, 45 min. AID 540263, 2011. actives 0.031% (n = 340,000). Importin subunit beta-1 (Homo sapiens), Q14974; calls by dose curve;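 also: 0% = DMSO wells and 100% = buffer wells lacking importin beta; nearly all actives have a fitted effect of over 15% in size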
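Inhibition scored from the CFP 486 nm/YFP 530 nm FRET ratio 45 min after adding 0.125 microM importin beta to 50 nM Rango biosensor preincubated 5 min with compound (room temperature, PBS with DTT, Tween-20, BSA). No-importin wells as positive control.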
Abeta rescue: qHTS for compounds that reverse cellular toxicity of Amyloid beta (A-beta) peptide in yeast: Primary Screen; yeast expressing A-beta42, growth rescue, OD600, 48 h; response scale: 0% DMSO, 100% iron-clioquinol control; Potency, µM (highest dose often 46.1 µM), hits mostly activators; actives 0.063% (n = 410,000); AID 1347071, 2019; also: nearly all actives have a fitted effect of over 55% in size
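Yeast A-beta toxicity model in growth medium with pinned compounds, 48 h at 30 C; growth read as absorbance at 600 nm. Normalized to FeCl3/clioquinol equimolar mix (positive) and DMSO (negative).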
ASM inhibitor: Inhibitors of Secretory Acid Sphingomyelinase (S-ASM): qHTS. Sphingomyelin phosphodiesterase (Homo sapiens), P17405. placental ASM, HMU-PC fluorogenic substrate, 60 min. Potency, µM (doses to about 57.5 µM), for the others: at the highest dose activity change, negative = inhibition, usual class: inhibitors. actives 0.006% (n = 340,000)
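Fluorescence read-out (Ex 386 nm, Em 447 nm) after stopping the reaction at pH 10. Enzyme: ASM from human placenta; substrate HMU-PC0, 9 uM final; 60 min, 37 °C. Compound preincubation 10 min, ambient temperature.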
* marks the source's active call; other numbers are inactive results; i = inactive; ? = inconclusive; . = no result shown. Unless noted, calls follow the shape of the dose curve; as a rule, active = well fitted curve in the direction sought with a large enough effect; inconclusive = small, poorly fitted or top-dose-only effect, or another doubt; inactive = no such curve, though single readings can be large; an effect the other way counts as inactive or inconclusive. Potency is read from the fitted curve at half-maximal effect.

SMILES	Rango dissoc inh	TDP43 rescue	aSyn rescue	Rango complex inh	Abeta rescue	ASM inhibitor
CCc1ccc(OCC(=O)Nc2ccc3c(c2)COC3=O)cc1	-3%	13µM*	5%	-2%	i	-14%
COc1ccc(OC)c2sc(N(Cc3cccnc3)C(C)=O)nc12	.	8%	.	.	i	.
Cn1cc(C(=O)N2CCN(c3cccc(C(F)(F)F)c3)CC2)c2c3ccccc3n(C)c2c1=O	.	28µM*	.	.	i	.
COc1cc(/C=C/C(=O)c2c(O)ccc3c(C)cc(=O)oc23)ccc1O	-12%	?	5µM*	-2%	i	-10%
CCCC(=O)c1cc(F)c(N2CCN(CCC#N)CC2)cc1C	-21%	2%	1%	1%	i	-2%
Cc1c(C(=O)NCCO)sc2nc3n(c(=O)c12)CCC3	9%	-22%	-6%	1%	i	5%
Cc1ccc(NC(=O)C2CCN(c3nc4ccccc4nc3C(F)(F)F)CC2)cc1F	.	25%	.	.	i	.
Cc1cc(C)n2c(SCc3ccc(C#N)cc3)nnc2n1	-16%	22µM*	0%	-4%	i	0%
COc1cccc(-c2cnc3c(NC=O)cc(-c4ccc(OC)cc4OC)cn23)c1	.	22µM*	-7%	.	i	.
CCCNC(=O)CNC(=O)c1ccccc1OCC(=O)Nc1ccc(Br)cc1	.	.	8%	.	.	.
Cc1ccc(-c2onc(C)c2C)cc1S(=O)(=O)NCc1cccs1	.	16µM*	.	.	i	.
O=C1CCCN1CCCN=c1c([N+](=O)[O-])nn(-c2ccc(Cl)cc2)n1O	-7%	14µM*	-1%	0%	i	-6%
Clc1ccccc1/C=N/NC1=Nc2cccc3cccc1c23	-5%	27%	-2%	?	i	-8%
Clc1cccc(Cc2c(-c3cccc(Br)c3)nc3ccc(Br)cn23)c1	.	20µM*	-8%	.	i	.
CC(=O)C1(O)C(C)CC2C3CC=C4CC(O)CCC4(C)C3CCC21C (stereo not given)	0%	-10%	16%	0%	i	3%
CN1C(=O)C2(OCC(C)([N+](=O)[O-])CO2)c2ccccc21 (stereo not given)	-5%	5%	-2%	1%	i	-3%
COc1cccc(Cn2nc(SC)c(S(=O)(=O)c3ccccc3)c2N(C(C)=O)C(C)=O)c1	.	20µM*	.	.	i	.
COc1ccc(-c2csc(NC(=O)C3COc4ccccc4O3)n2)cc1OC (stereo not given)	-23%	35µM*	-21%	-1%	i	-18%
Cn1cc(C(=O)c2ccc(Cl)cc2Cl)cc1C=O	1%	-23%	20%	-1%	i	-5%
Cc1cc2ccccc2n1CCNC(=O)c1cccc(Cl)c1	.	14µM*	.	.	i	.
Cc1ccc(-n2ncc3c(NCCc4ccccc4)ncnc32)cc1C	.	?	.	.	i	.
COc1ccc(NC(=O)c2sc(-c3ccccc3)nc2C)c(OC)c1	?	5%	-1%	?	i	20%

High-throughput results deposited in PubChem by National Center for Advancing Translational Sciences (NCATS).
